From PubChem BioAssay (Tox21)
Results filed as inconclusive are left out. Where a call stands in place of a potency, no number is given. The source made the active and inactive calls. The call rests on the fitted dose curve.

Target: Acetylcholinesterase (Homo sapiens) (UniProt P22303)
Test: Acetylcholinesterase (AChE) small molecule antagonists: fluorescence cell-based qHTS assay (AID 1347398); further: nearly all actives have a fitted effect of over 50% in size
Conditions: SH-SY5Y cells; Potency: AChE activity; outcome: AChE activity; series mostly up to 115 µM
Source text: National Center for Advancing Translational Sciences [NCATS]
Division of Preclinical Innovation [DPI]
U.S. Environmental Protection Agency [EPA]
National Institutes of Environmental Health Sciences [NIEHS]
National Toxicology Program [NTP]
U.S. Food and Drug Administration [FDA]
Acetylcholinesterase (AChE) is the primary cholinesterase in the body that hydrolyzes a key neurotransmitter, acetylcholine. Inhibition of AChE activity can lead to neurotoxicity. Known inhibitors of AChE include organophosphorous pesticides (OP), chemical warfare agents, drugs, and various phytochemicals.
A homogenous cell-based assay using Amplitetrade mark Fluorimetric Acetylcholinesterase Assay Kit *Green Fluorescence* (AAT Bioquest, Sunnyvale, CA) was used to evaluate the chemicals in the Tox21 10K library that inhibit AChE activity. The assay uses Thiolite Green to quantify the thiocholine produced from the hydrolysis of acetylthiocholine by AChE from the SH-SY5Y cells. AChE can hydrolyze acetylthiocholine to create thiocholine. Thiolite Green is fluorescent when reacting with thiocholine. It has spectral properties similar to those of fluorescein. The fluorescence intensity of Thiolite Green is used to measure AChE activity. Its signal can be easily read by a fluorescence microplate reader at Ex/Em = 490/520 nm.
Tox21 Assay Protocol Summary:
For cell-based AChE assay, 2,000 SH-SY5Y cells in 4 uL/well were dispensed into black, clear-bottom 1536-well plates using a Multidrop Combi (Thermo Scientific) dispenser. The assay plates were incubated overnight at 37 C to allow cells to attach to the wells, followed by the transfer of 23 nL compound or DMSO (vehicle control) by a Pintool station (Wako Automation, CA). The plates were incubated for 30 min at 37 C and 5% CO2, followed by the addition of 4 uL of detection cocktail solution (ThioliteGreen, acetylthiocholine) into each well using Flying Reagent Dispenser (Beckman Coulter, CA) and then following 40 min incubation at room temperature. Fluorescent intensity (Ex/Em = 490/520 nm) was measured using an Envision plate reader (PerkinElmer, MA).
Potency means the concentration at half of the fitted maximal effect.

Acetylcholinesterase (Homo sapiens), sequence (P22303 whole entry, looked up): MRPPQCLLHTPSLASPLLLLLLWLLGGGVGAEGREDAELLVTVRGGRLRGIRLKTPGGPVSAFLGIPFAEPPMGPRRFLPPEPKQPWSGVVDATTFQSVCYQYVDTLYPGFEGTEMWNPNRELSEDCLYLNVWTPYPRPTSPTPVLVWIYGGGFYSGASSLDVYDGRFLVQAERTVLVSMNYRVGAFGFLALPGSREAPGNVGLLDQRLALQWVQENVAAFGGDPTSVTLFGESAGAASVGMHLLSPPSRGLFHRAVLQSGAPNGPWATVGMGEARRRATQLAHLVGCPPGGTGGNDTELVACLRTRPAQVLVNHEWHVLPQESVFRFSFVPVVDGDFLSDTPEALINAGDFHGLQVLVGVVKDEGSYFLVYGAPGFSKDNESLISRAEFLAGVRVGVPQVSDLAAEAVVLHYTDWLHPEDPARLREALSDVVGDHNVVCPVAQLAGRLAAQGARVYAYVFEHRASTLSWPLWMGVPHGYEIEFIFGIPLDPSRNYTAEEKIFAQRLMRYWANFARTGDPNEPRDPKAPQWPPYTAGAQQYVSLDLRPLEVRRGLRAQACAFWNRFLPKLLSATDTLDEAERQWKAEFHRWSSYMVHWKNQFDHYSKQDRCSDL

SMILES | Potency | outcome
CCCCS(=O)(=O)Cl | inactive | 
C=C(Cl)CCl | inactive | 
CCC1(c2ccccc2)CCC(=O)NC1=O (stereo not given) | inactive | 
COc1ccc(CN2CCNCC2)c(OC)c1OC | inactive | 
CC1N=C(N)OC1c1ccccc1 (stereo not given) | inactive | 
NNC(N)=O | inactive | 
CCN[C@H](C)Cc1cccc(C(F)(F)F)c1 | inactive | 
N[C@@H](Cc1ccc(Oc2cc(I)c(O)c(I)c2)c(I)c1)C(=O)O | inactive | 
ClC(Cl)(Cl)Cl | inactive | 
NNCc1ccccc1 | inactive | 
CCSC(=O)Cl | inactive | 
O=C1C2CC=CCC2C(=O)N1SC(Cl)(Cl)Cl (stereo not given) | inactive | 
C[C@]12C=CC(=O)C=C1CC[C@@H]1[C@@H]2CC[C@@]2(C)[C@H]1CC[C@]2(C)O | inactive | 
CCOC(=O)NC(C)(C)Cc1ccc(Cl)cc1 | inactive | 
O=C(NC(O)C(Cl)(Cl)Cl)NC(O)C(Cl)(Cl)Cl (stereo not given) | inactive | 
O=[N+]([O-])CCO | inactive | 
CCC(C)C(C)(COC(N)=O)COC(N)=O (stereo not given) | inactive | 
O=C(O)CBr | inactive | 
CCC(C(N)=O)N1CCCC1=O (stereo not given) | inactive | 
CC(C)[N+](C)(CCC(C(N)=O)(c1ccccc1)c1ccccc1)C(C)C | inactive | 

SMILES | Potency | outcome
ClCCCCCCCl | inactive | 
Cc1ccc2cc(C)ccc2c1 | inactive | 
COC[C@@H](NC(C)=O)C(=O)NCc1ccccc1 | inactive | 
COc1cc(CC(C)N)cc(OC)c1OC (stereo not given) | inactive | 
CC(Cc1ccccc1)NCCn1cnc2c1c(=O)n(C)c(=O)n2C (stereo not given) | inactive | 
COP(=O)(O)OC | inactive | 
CC(Cc1ccccc1)NCCCCl (stereo not given) | inactive | 
Nc1c(Cl)c(F)nc(OCC(=O)O)c1Cl | inactive | 
Clc1ccc(C(Cl)(Cl)Cl)cn1 | inactive | 
C#CC(C)(C)O | inactive | 
CC1NCCOC1c1ccccc1 (stereo not given) | inactive | 
CCOC(=O)C(SP(=S)(OC)OC)c1ccccc1 (stereo not given) | 22.4 µM (active) | 
C=C(C)[C@H]1CN[C@H](C(=O)O)[C@H]1CC(=O)O | inactive | 
CC1=C2[C@H]3OC(=O)[C@@H](C)[C@@H]3CC[C@@]2(C)C=CC1=O | inactive | 
N[C@@H]1C[C@H]1c1ccccc1 |  | inactive
COc1ccc(C=O)cc1O | inactive | 
O=C1CCCCC1Cl (stereo not given) | inactive | 
NCCOS(=O)(=O)O | inactive | 
CCCCCCCCBr | inactive | 
CC[C@@H](CO)NC(=O)[C@@H]1C=C2c3cccc4c3c(cn4C)C[C@H]2N(C)C1 | 1.1 µM (active) | 
